# The supplement of paper PMC6555819
# What was measured:
# Experiment in all cases: PBM binding z-score (relative to random genomic background probes); higher = stronger binding; sequences stand for … in GC…GCGATTGACAGCGTAGAATGAAGG
# [1] = tested on: FXR:RXRa (NR concentration 270 nM, RXRa partner concentration 90 nM)
# Method in brief: (§1)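 Regression normalization was applied to scanned fluorescence from custom Agilent 4×180K protein-binding microarrays. Before scanning, arrays were incubated 1 h with ligand-free nuclear receptor dimers, and binding was detected with antibodies against each partner (one per run). Binding z-scores use the random background probes as reference.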
# [2] = tested on: LXRa:RXRa (NR concentration 270 nM, RXRa partner concentration 90 nM)
# Method in brief: as §1
# [3] = tested on: LXRa homodimer (NR concentration 270 nM)
# Method in brief: as §1
# [4] = tested on: LXRb:RXRa (NR concentration 270 nM, RXRa partner concentration 90 nM)
# Method in brief: as §1
# [5] = tested on: LXRb homodimer (NR concentration 270 nM)
# Method in brief: as §1
# [6] = tested on: PPARa:RXRa (NR concentration 270 nM, RXRa partner concentration 90 nM)
# Method in brief: as §1
# [7] = tested on: PPARg:RXRa (NR concentration 180 nM, RXRa partner concentration 90 nM)
# Method in brief: as §1
# [8] = tested on: PPARg:RXRa 270nM:90nM, anti-RXR (NR concentration 270 nM, RXRa partner concentration 90 nM)
# Method in brief: as §1
# [9] = tested on: PPARg:RXRa 30nM:10nM, anti-RXR (NR concentration 30 nM, RXRa partner concentration 10 nM)
# Method in brief: as §1
# [10] = tested on: PPARg:RXRa 90nM:30nM, anti-RXR (NR concentration 90 nM, RXRa partner concentration 30 nM)
# Method in brief: as §1
# [11] = tested on: PPARg:RXRa DBDmut IVT, anti-RXR (DBD mutation: RXRa K156A/R161A, NR concentration 270 nM, RXRa partner concentration 90 nM)
# Method in brief: as §1
# [12] = tested on: PPARg:RXRa IVT, anti-PPARg (NR concentration 270 nM, RXRa partner concentration 90 nM)
# Method in brief: as §1
# [13] = tested on: PPARg DBDmut:RXRa IVT, anti-PPARg (DBD mutation: PPARg1 K132A/R137A, NR concentration 270 nM, RXRa partner concentration 90 nM)
# Method in brief: as §1
# [14] = tested on: PPARg DBDmut IVT, anti-PPARg (DBD mutation: PPARg1 K132A/R137A, NR concentration 270 nM)
# Method in brief: as §1
# [15] = tested on: PPARg homodimer (NR concentration 180 nM)
# Method in brief: as §1
# [16] = tested on: PXR:RXRa (NR concentration 270 nM, RXRa partner concentration 90 nM)
# Method in brief: as §1
# [17] = tested on: PXR homodimer (NR concentration 270 nM)
# Method in brief: as §1
# [18] = tested on: RARa:RXR (NR concentration 270 nM, RXRa partner concentration 90 nM)
# Method in brief: as §1
# [19] = tested on: RARa homodimer (NR concentration 270 nM)
# Method in brief: as §1
# [20] = tested on: RARb:RXRa (NR concentration 270 nM, RXRa partner concentration 90 nM)
# Method in brief: as §1
Sequence,PBM binding z-score [1],PBM binding z-score [2],PBM binding z-score [3],PBM binding z-score [4],PBM binding z-score [5],PBM binding z-score [6],PBM binding z-score [7],PBM binding z-score [8],PBM binding z-score [9],PBM binding z-score [10],PBM binding z-score [11],PBM binding z-score [12],PBM binding z-score [13],PBM binding z-score [14],PBM binding z-score [15],PBM binding z-score [16],PBM binding z-score [17],PBM binding z-score [18],PBM binding z-score [19],PBM binding z-score [20]
AGAATGAGGTTAAGATCAGGGAAACAGAATACAT,2.37,2.14,-0.0625,1.9,-0.0135,3.67,2.46,2.54,1.11,1.75,2.82,2.83,1.43,0.885,0.847,1.38,0.732,2.08,0.481,2.01
AGCATGAGGTTATTAAGATCAGGGAATTGCGGTC,1.6,1.5,0.191,1.14,-0.175,2.03,0.647,1.13,0.242,0.454,0.439,0.818,0.518,-0.586,0.577,1.29,0.786,1.44,0.368,1.45
GTACCAAGGTGAGTAGGTCGTTGATGAGTAGGCG,0.04,0.0147,-0.31,-0.286,-0.924,1.17,0.822,0.888,-0.11,0.35,1.77,2.68,-0.145,-1.14,0.691,0.089,0.0427,0.391,0.166,1.16
AGAATGTGGTTACCAAAGATCAGGGAAACGCTTG,-0.517,0.7,-0.272,-0.139,-0.442,-0.0504,0.469,0.425,0.333,0.271,0.0362,0.248,0.393,0.266,0.264,-0.353,-0.342,-0.178,-0.0425,-0.0731
CGAACTAGGTCAAGGACATTGAATCTCCGCACGC,3.45,2.4,0.44,1.68,0.0209,4.43,7.54,6.28,4.19,6,8.24,7.84,1.49,0.731,1.29,1.56,0.252,2.12,0.87,3.98
CCTACTGGGCCATTCTGAGGTCATTGATCATATG,2.12,3.35,4.95,2.83,0.173,3.25,1.63,2.38,0.733,1.84,4.08,4.24,0.979,-0.299,1.5,4.42,3.46,3.85,-0.372,2.57
ATCGAAAGTTCGAGGTGAGTATAGAGAAAGGGAA,0.831,1,-0.204,0.703,-0.225,1.76,0.648,0.797,0.3,0.478,-0.474,0.844,0.383,0.642,0.238,0.98,0.157,1.01,-0.05,2.53
TCGAGTAGGCTAGTCGGGGCATTCAGCCAACATA,-0.433,-0.611,-0.763,-0.579,-1.53,-0.209,-0.351,0.0773,0.911,0.101,0.821,0.0917,-1.43,-1.24,-0.694,-0.462,-0.889,-0.446,-1.18,-0.223
TCATACAGGTAAAGGTGAAAGTCGAACGATATGA,1.17,1.57,0.0169,1.44,0.312,3.08,2.39,3.81,4.26,4.38,2.37,2.45,1.8,0.696,0.957,1.03,0.178,1.82,1.18,2.19
GCTCGGAGGACAAGGTTAGAGCTTTGTCCGTAGA,-0.181,-0.186,-1.07,-0.329,-0.89,0.169,-0.843,0.0367,-1.07,-0.395,-0.578,-0.435,-1.46,-0.888,-0.772,-0.186,-0.847,-0.266,-1.1,1.45
TCTATTGGTTGATTAGGGCAACCGAAACAGCGGA,0.575,0.37,-0.105,0.525,0.775,0.817,0.0989,1.86,3.2,2.59,1.96,1.31,1.58,0.647,1.38,0.573,0.277,0.835,0.652,1.06
AGAACGAGGGCACGCTGAGTTGATCGCAGAGTAG,0.98,0.604,-0.623,0.0852,-0.872,2.16,1.93,1.66,0.193,0.789,4.59,4.13,0.408,-0.362,-0.239,1.53,0.103,0.735,-1.04,2.57
CCAAACAGGTGAGAAGGTAACTCAGCCTCGATTA,-0.19,-0.0558,-0.189,-0.138,-0.392,0.653,0.64,1.22,0.297,0.598,1.49,1.46,0.108,-0.155,0.805,-0.406,0.0845,0.105,0.426,0.534
TAGCCTAGGTCATCCAGGGGCCAGTATAGAAAGC,4.4,3.37,0.176,2.82,0.318,3.66,2.57,2.47,0.738,1.52,1.23,2.73,0.724,-0.3,1.93,2.6,-0.246,3.55,0.127,3.98
